CF NFkB inh – inhibitors of PAF-induced NF-kB signaling, primary screen, cell-based, GFP fluorescence, uHTS; 360,000 compounds, 0.86% hits; inhibition, % at 5 µM; AID 588850, 2011; KKLEB NF-kB-GFP reporter, GFP fluorescence overnight;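 active means at least 50% inhibition at 5 µM, scaled per plate between neutral and stimulator controls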;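 further: PAF is a Pseudomonas aeruginosa culture filtrate used as stimulus; plate controls were PAF-stimulated DMSO wells for no effect and unstimulated DMSO wells for full effect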
PAX8 reporter – inhibitors of PAX8-driven TPO luciferase reporter, primary screen, RMG-I cells, single concentration; inhibition, % at 12.6 µM; 360,000 compounds, 1.2% hits; SteadyGlo, 24 h;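 active means mean replicate inhibition at least 60% with every replicate also reaching 60%; inconclusive means only one of the two criteria is met; inactive means mean below 60% and not all replicates reaching 60%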;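 further: luciferase light reporting Pax8 driven TPO promoter activity; plate controls were median of neutral control wells for no effect and mitoxantrone controls for full effect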
EWS-Fli inh – EWS/Fli-driven NR0B1 reporter inhibitors, primary screen, A673 cells, NR0B1 luciferase, luminescence, MLPCN library; inhibition, % at 12.6 µM; 350,000 compounds, 0.67% hits; viability-normalised;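 active means mean inhibition of at least 50% after viability correction, with every replicate also passing that limit; inconclusive means mean reaches 50% but only one of two replicates passes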;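 further: firefly luciferase signal divided by Alamar Blue viability fluorescence both relative to DMSO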
KKLEB cytotox – cytotoxicity in KKLEB CF airway cells, primary screen, cytotoxicity control for CF NF-kB inhibitor project, cell-based, uHTS, fluorescence assay plates | AID 602141, 2011 | KKLEB CF airway cells viability, ATPlite luminescence, overnight; hits give low values; cells stimulated with P. aeruginosa culture filtrate | activity change (cytotoxicity), % at 5 µM | 360,000 compounds, 0.36% hits;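 active means corrected activity change at or below -50% at 5 µM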
HIF-2a block – HIF-2a reporter inhibitors, primary screen, luminescence, 786-0 RCC cells; 360,000 compounds, 0.72% hits; 786-0 RCC cells HIF-2a reporter, luciferase luminescence, overnight; inhibition, % at 18.8 µM; AID 624352, 2012;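 active means inhibition of the luminescence signal of 40% or more relative to plate controls, in a single-dose primary screen at 18.75 µM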
Active calls of the source: *; ? = inconclusive; nt = no result given; ! = not active in a repeat. Most compounds without a hit are left out; they make up all but 2.1% or so of the library.

SMILES	CF NFkB inh	PAX8 reporter	EWS-Fli inh	KKLEB cytotox	HIF-2a block
CCCC#Cc1ccc2c(c1)O[C@H](CN(C)Cc1ccccc1)[C@@H](C)CN([C@@H](C)CO)S2(=O)=O	nt	6	3	nt	nt
COc1ccc(C#Cc2ccc3c(c2)[C@]2(C(=O)N3)[C@H](c3ccccc3OCCO)N3[C@H](c4ccccc4)[C@H](c4ccccc4)OC(=O)[C@H]3[C@@H]2C(=O)NC[C@H](O)c2ccccc2)cc1	nt	89*	3	nt	nt
CN1C(=O)c2cc(NC(=O)Nc3cccc(Cl)c3)ccc2OC[C@@H]2O[C@H](CC(=O)O)CC[C@H]21	nt	14	-13	nt	nt
CCc1c(Cc2ccccc2)ncn1CCc1ccccc1OC	nt	78*	35	nt	nt
C[C@@H]1CCCCO[C@@H](CN(C)S(=O)(=O)c2ccc(F)cc2)[C@H](C)CN([C@@H](C)CO)C(=O)c2cc(NC(=O)Nc3ccc(F)cc3)ccc2O1	nt	38	-3	nt	nt
C=C1C(=O)OC2C1C(OC(=O)C(C)=CC)CC(=C)C1C(O)C3OC3(C)C21O (stereo unspecified)	22	46	-10	-16	22
C=CC(=O)N1C/C(=C/c2ccc(Cl)cc2)C(=O)/C(=C\c2ccc(Cl)cc2)C1	87*	110*	77*	-97*	83*
COc1ccc(/C=C2\C(=O)ON=C2c2ccccc2)cc1	-7	-59	22	8	27
CCCNC(=O)C[C@@H]1CC[C@H]2[C@H](COc3ccc(NC(=O)NC(C)C)cc3C(=O)N2C)O1	nt	4	7	nt	nt
COc1ccc2c3c(n(C)c2c1)[C@H](CO)N(C(=O)Nc1ccc(F)cc1)CC31CN(CC2CCOCC2)C1	nt	nt	7	nt	nt
O=C(C[C@@H]1CC[C@@H]2[C@H](COC[C@@H](O)CN2S(=O)(=O)c2cccc(Cl)c2)O1)Nc1ccc(-c2ccccc2)cc1	nt	83*	-1	nt	nt
COc1ccc2c3c(n(C)c2c1)[C@H](CO)N(CC1CC1)CC31CN(C(=O)Nc2ccccc2)C1	nt	7	-6	nt	nt
NC(=NCCCCCCN=C(N)/N=C(\N)Nc1ccc(Cl)cc1)/N=C(\N)Nc1ccc(Cl)cc1	20	98*!	6	23	24
CCOc1ccc(C(=O)Nc2cccc(-c3nc4ccccc4[nH]3)c2C)cc1[N+](=O)[O-]	8	13	83*	9	-71
COc1ccc2c3c([nH]c2c1)[C@H](CO)N(Cc1cc(F)ccc1F)CC31CCN(C(C)=O)CC1	nt	nt	-2	nt	nt
Oc1c(Cl)cc(Cl)cc1/C=N/NC(=S)NC1CC2C=CC1C2 (stereo unspecified)	50*	54	39	-72*	-6
CCn1c2ccccc2c2nc3ccccc3nc21	-94	nt	nt	1	-104
CCNC(=O)C(Sc1ccccc1)c1ccccc1 (stereo unspecified)	0	-10	nt	-10	20
O=C(C[C@@H]1CC[C@@H](NC(=O)CN2CCOCC2)[C@H](CO)O1)NC1CCCCC1	nt	-9	2	nt	nt
C[C@H]1CN([C@@H](C)CO)C(=O)Cc2cc(NC(=O)c3ccncc3)ccc2O[C@H]1CN(C)Cc1ccc(C(=O)Nc2ccccc2N)cc1	nt	-4	38	nt	nt
O=C(Nc1ccccc1Cc1ccccc1)c1ccccc1NS(=O)(=O)c1ccc(Cl)s1	63*	71*	nt	-49	14
CC(=O)OCn1ncc(N2CCOCC2)c(Br)c1=O	20	12	4	-2	1
CCCCC#Cc1ccc2c(c1)COc1c3ccccc3nn1-2	14	-67	-98	2	-254
CCOC(=O)[C@@H]1[C@@H]2C=C[C@]3(O2)[C@H](C(=O)NCc2ccccc2)N(CCCCCCO)C(=O)[C@@H]13	nt	109*	32	nt	nt
C[C@@H]1CCCCO[C@H](CN(C)Cc2ccc(C(F)(F)F)cc2)[C@@H](C)CN([C@@H](C)CO)C(=O)c2cc(NC(=O)c3ccccc3)ccc2O1	nt	91*	16	nt	nt
SMILES	CF NFkB inh	PAX8 reporter	EWS-Fli inh	KKLEB cytotox	HIF-2a block
C#CC[N+](C)(C)CCCCCCCCCC	52*	20	6	-33	24
COc1ccccc1Cc1c(-c2ccc(C)cc2)nc2c(C)cc(Br)cn12	28	22	2	-25	-18
CO[C@@H]1CN(C)C(=O)c2cc(NC(=O)Nc3cccc(F)c3)ccc2OC[C@H](C)N(C(=O)Nc2c(C)noc2C)C[C@H]1C	nt	8	-5	nt	nt
O=[N+]([O-])c1ccc(N=Nc2c(Cl)cc(O)cc2Cl)cc1	56*	98*	-15	-70*	-196
COc1ccc2nc(C)cc(Sc3nc4ccccc4s3)c2c1	64*	69*	-35	-44	33
C[C@@H]1CN([C@H](C)CO)C(=O)c2cc(NS(=O)(=O)c3ccc(Cl)cc3)ccc2O[C@@H](C)CCCCO[C@H]1CN(C)S(=O)(=O)c1ccc(F)cc1	nt	87*	5	nt	nt
COc1ccc(C(=O)COC(=O)CCS(=O)(=O)c2ccc(C)cc2)c(OC)c1	6	4	0	4	21
C[C@@H]1CCCCO[C@@H](CN(C)S(=O)(=O)c2ccc(Cl)cc2)[C@H](C)CN([C@H](C)CO)C(=O)c2cc(NS(=O)(=O)c3cccs3)ccc2O1	nt	70*	16	nt	nt
COC/C=C/C1=CC2=CC(=O)C(C)(OC(=O)c3cnc4ccccc4n3)C(=O)C2=CN1C1CC1 (stereo unspecified)	-12	66*	-31	12	10
COc1ccc(-c2csc(/C(C#N)=C/Nc3cc4oc5ccccc5c4cc3OC)n2)cc1	-10	3	-9	8	-8
O=C(CSc1cccc[n+]1[O-])Nc1cc(S(=O)(=O)N2CCOCC2)ccc1N1CCOCC1	6	87*	8	-5	6
COc1ccc(NC(=O)C2Cc3c(-c4cccc(NC(C)=O)c4)ccnc3O2)cc1 (stereo unspecified)	10	0	52*	-17	12
CC1(C(=O)Nc2ccc3c(c2)OCO3)Cc2c(-c3cccc(C(N)=O)c3)ccnc2O1 (stereo unspecified)	8	36	59*	-14	12
O=C(Nc1ccc(C(F)(F)F)cc1)Nc1ccc2c(c1)[C@H]1C[C@@H](CC(=O)N3CCc4ccccc4C3)O[C@H](CO)[C@H]1O2	nt	98*	3	nt	nt
CCCCn1c(NC(=O)c2ccccc2)nc2ccccc21	7	nt	nt	4	-45
